High-throughput results as filed in PubChem BioAssay.
Only some compounds are listed: those with a hit (about 5.7% of all), similar ones and a draw of the others.
KB-3-1 tox: kills parental KB-3-1 adenocarcinoma cells. KB-3-1 viability, CellTiter-Glo ATP luminescence, 72 h. Potency, µM (doses to about 46.1 µM), most hits filed as cytotoxic. 1.4% of 400,000 active. AID 1347075; also: nearly all actives have a fitted effect of over 60% in size
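Parental KB-3-1 viability, qHTS format: 72 h compound exposure, 37 °C; CellTiter-Glo; media-only wells and DMSO plates as controls; concentration-effect fits on corrected data.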
Giardia killer: kills Giardia lamblia; Giardia lamblia trophozoite viability; activity change, % at 7.66 µM, hits read low; 0.15% of 340,000 active; AID 540267; in the data active = activity change below about -80%; inconclusive = between about -30% and that limit;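 also: parasites exposed to compound for two days anaerobically before the ATP read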
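Trophozoites 100 cells/well + cpd; 48 hrs, 37 deg C, anaerobic. ATPLite 1-Step added, 15-30 min RT, luminescence read (ATP-based viability).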
PI4K2A inh: PI4K2A (human) kinase inhibition; purified PI4K2A, ADP-Glo luminescence, 1 h; stronger effect = lower value; 0.13% of 420,000 active; activity change, negative = inhibition, % at 76.9 µM; Q9BTU6; in the data active = activity change below about -50%; inconclusive = mostly about -30% to -49%
Target sequence (Q9BTU6 whole entry, looked up): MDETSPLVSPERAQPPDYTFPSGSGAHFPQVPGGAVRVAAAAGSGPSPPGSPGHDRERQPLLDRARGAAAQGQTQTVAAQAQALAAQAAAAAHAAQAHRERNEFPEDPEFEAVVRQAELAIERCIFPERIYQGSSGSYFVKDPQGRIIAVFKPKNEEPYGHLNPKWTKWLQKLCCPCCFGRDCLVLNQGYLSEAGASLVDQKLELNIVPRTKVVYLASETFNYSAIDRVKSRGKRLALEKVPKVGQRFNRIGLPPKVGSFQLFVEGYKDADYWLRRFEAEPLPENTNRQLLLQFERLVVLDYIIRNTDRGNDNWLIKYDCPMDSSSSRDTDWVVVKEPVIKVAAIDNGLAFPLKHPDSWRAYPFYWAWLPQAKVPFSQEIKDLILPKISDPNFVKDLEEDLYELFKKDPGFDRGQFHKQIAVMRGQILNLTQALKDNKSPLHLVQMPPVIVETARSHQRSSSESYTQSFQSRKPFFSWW
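Compounds are screened against recombinant PI4K2A using PI as substrate and ATP, the latter dispensed at 300 microM. Reactions run one hour at ambient temperature before ADP-Glo detection; full inhibition defined by wells lacking enzyme.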
KB-V1 MDR tox: kills drug-selected multidrug resistant KB-V1 cells; KB-V1 MDR cells viability, CellTiter-Glo, 72 h; Potency, µM (doses to about 46.1 µM), actives largely listed as cytotoxic; 3.4% of 400,000 active; AID 1347076; also: nearly all actives have a fitted effect of over 60% in size
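qHTS viability screen in drug-selected KB-V1 MDR cells: 72 h compound treatment at 37 degrees C, ATP luminescence end point.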
Nrf2 inh: inhibitors of Nrf2 signaling; A549 ARE-Fluc reporter, luciferase luminescence, 18-24 h; Potency, µM (highest dose often 46 µM), actives largely listed as inhibitors; 2.1% of 360,000 active; AID 504444; also: nearly all actives have a fitted effect of over 60% in size
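A549 ARE_Fluc cells, 5000/well, 5% FBS OPTI-MEM; compounds in dose-response, 18-24 h at 37 °C/5% CO2; CellTiter-Fluor viability read (Ex 405/Em 525), then BugLite luciferase luminescence = Nrf2 activity.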
A549 viability: counter-screen for Nrf2 inhibitors: cytotoxicity in A549 cells; Potency, µM (series often up to 46 µM), most hits filed as inhibitors; 0.16% of 390,000 active; A549 ARE-Fluc cells, CellTiter-Fluor viability, 18-24 h
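A549 ARE_Fluc cells in 5% FBS OPTI-MEM were exposed to compounds in concentration-response for 18-24 h at 37 deg C. Viability was read by CellTiter-Fluor fluorescence (Ex 405/Em 525) after 30 min, before the luciferase read.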
Hits are given with their value; . = inactive; ? = inconclusive; / = not tested or not shown; [ ] = remark or other dose. Unless noted, calls follow the shape of the dose curve; as a rule, active = well fitted curve in the direction sought with a large enough effect; inconclusive = small, poorly fitted or top-dose-only effect, or another doubt; inactive = no such curve, though single readings can be large; an effect the other way counts as inactive or inconclusive.

SMILES | KB-3-1 tox | Giardia killer | PI4K2A inh | KB-V1 MDR tox | Nrf2 inh | A549 viability
O=C(Nc1ccc(Cn2nnc3ccccc32)cc1)c1ccco1 | 16µM | . | . | 16µM | . | .
Cc1nc(N2CCC(C)CC2)c2c(C)c(C(=O)Nc3ccc(C(F)(F)F)cc3)sc2n1 | . | . | . | ? | 20.6µM | ?
COc1ccc(-c2cc(C(=O)NN)[nH]n2)cc1OC | . | . | . | . | . | .
COc1c(Br)cc([N+](=O)[O-])c(OC)c1C(=O)NC(=O)Nc1c(Cl)cccc1Cl | . | . | . | ? | . | .
O=C(Cn1ncc(Cl)c(Cl)c1=O)Nc1ccc2c(c1)OCO2 | ? | . | . | ? | . | .
Cc1csc(=O)n1CC(=O)Nc1ccc(Cl)c(Cl)c1 | . | . | . | . | . | .
CC(=O)c1cc(-c2ccccc2)n(CC(=O)N2CCN(C3CCCC3)CC2)c1C | . | . | . | . | ? | .
Oc1ccc(C[C@H]2CNC(=S)N2CC2CCCN2C[C@H](Cc2ccc(O)cc2)N2C[C@H](Cc3ccc(O)cc3)N(CC3CCCCCC3)C2=S)cc1 (stereo partly drawn) | 20.6µM | . | . | ? | ? | .
Cc1ccc(NC(=O)CN(C)S(=O)(=O)c2cccc3nsnc23)cc1Cl | . | . | . | . | 18µM | .
CCC(NC(=O)C1CCCN(c2ncccn2)C1)c1ccccc1 (stereo not drawn) | / | / | . | / | / | /
Cc1nc(N2CCN(c3ccccn3)CC2)c2c(C)c(C(=O)Nc3ccc(F)cc3F)sc2n1 | . | . | . | 11.6µM | ? | .
Cc1cc(C)nc(OC(C(=O)O)C(OCCc2ccccc2)(c2ccc(F)cc2)c2ccc(F)cc2)n1 (stereo not drawn) | . | . | . | . | ? | .
CNc1ccc(Br)cc(C(=O)/C=C/c2cccc(OC)c2OC)c1=O | . | . | . | . | . | .
O=C(Nc1cccn(Cc2c(Cl)cccc2Cl)c1=O)c1ccc(Cl)cc1Cl | 21µM | . | . | 16µM | ? | ?
O=C1CCN(CCc2ccccc2)CCN1[C@H](CSc1ccccc1)c1ccccc1 | ? | . | -63.2 | ? | . | .
CCOC(=O)C1=CCN(S(=O)(=O)c2ccccc2C)C1c1cccc(Cl)c1 (stereo not drawn) | ? | / | . | 20.6µM | / | /
COCC(=O)N1CCC(C(=O)NC2CCCc3ccccc32)CC1 (stereo not drawn) | / | / | . | / | / | /
COc1ccccc1/C=C/c1nc(C#N)c(NCc2ccccc2)o1 | / | / | . | / | . | .
O=C(Nc1ccccc1Br)c1ccccc1-c1ccccc1 | 7.31µM | . | . | ? | . | .
CCOc1ccc(NC(=S)c2ccncc2)cc1 | 23µM | . | . | 21µM | ? | .
Cc1cc(C)cc(NC(=O)C(CC(C)C)NC(=O)C2CCCCC2)c1 (stereo not drawn) | . | / | . | . | .[9.27 µM] | .
COc1ccc(CNC(=O)C2CCCN(C(=O)c3cnn(-c4ccc(F)cc4)c3-n3cccc3)C2)cc1 (stereo not drawn) | ? | / | . | 13µM | . | .
C[C@@H]1CN([C@@H](C)CN(C)C)C(=O)c2cc(NC(=O)Nc3ccccc3)ccc2O[C@@H](C)CCCCO[C@H]1CN(C)S(=O)(=O)c1ccc(F)cc1 | / | / | . | / | / | /
CCOc1cc(S(=O)(=O)n2cc(-c3ccc(F)cc3)c(N)n2)cc(OCC)c1OCC | ? | . | . | 16µM | ? | .
CCc1ccc(-c2cn3nc(C)c(C)nc3n2)cc1 | . | . | . | 18µM | ? | ?
Cn1c(=O)c2sccc2n(Cc2cccc(Br)c2)c1=O | ? | . | . | ? | 10.3µM | .
CSc1ccc(CCNC(=O)Cn2nc(C)n3c(cc4sccc43)c2=O)cc1 | . | / | . | . | . | .
Cn1c(NC(=O)c2ccccc2NC(=O)C(C)(C)C)nc2ccccc21 | ? | . | . | ? | 16µM | .
Cc1cc(/C=N/n2cnnc2)c(C)n1-c1ccc(Cl)cc1 | . | . | . | . | . | .
CC(CNC(=O)c1cnn(-c2ccc(F)cc2)c1-n1cccc1)c1ccccc1 (stereo not drawn) | ? | / | . | 21µM | ? | .
